# From paper PMC11006913
# Residue numbers refer to the chain shown, from its start.
# What was measured:
# Test in all cases: PBM; 200 nM protein, PBS
# Conditions in all cases: dsDNA, one strand shown
# [1] = target: T1, NKX2-4 (Homo sapiens, UniProt Q9H2Z4 175-261, P217L)
# T1 sequence: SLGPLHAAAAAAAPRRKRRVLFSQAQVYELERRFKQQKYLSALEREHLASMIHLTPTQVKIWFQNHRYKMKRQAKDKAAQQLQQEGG
# [2] = target: T2, NKX2-4 (Homo sapiens, UniProt Q9H2Z4 175-261, T231S)
# T2 sequence: T1 sequence with L43P, T57S
# [3] = target: T3, NKX2-4 (Homo sapiens, UniProt Q9H2Z4 175-261)
# T3 sequence: T1 sequence with L43P
# [4] = target: MSX2 (Homo sapiens, UniProt P35548 130-214, R199I)
# [5] = target: MSX2 (Homo sapiens, UniProt P35548 130-214)
# [6] = target: T4, NKX2-4 (Homo sapiens, UniProt Q9H2Z4 175-261, R246Q)
# T4 sequence: T1 sequence with L43P, R72Q
# [7] = target: PROP1 (Homo sapiens, UniProt O75360 56-141)
# [8] = target: PROP1 (Homo sapiens, UniProt O75360 56-141, R99H)
# [9] = target: PROP1 (Homo sapiens, UniProt O75360 56-141, F88S)
# [10] = target: MSX2 (Homo sapiens, UniProt P35548 130-214, F161Y)
# [11] = target: T5, PAX4 (Homo sapiens, UniProt O43316 9-242, R200K)
# T5 sequence: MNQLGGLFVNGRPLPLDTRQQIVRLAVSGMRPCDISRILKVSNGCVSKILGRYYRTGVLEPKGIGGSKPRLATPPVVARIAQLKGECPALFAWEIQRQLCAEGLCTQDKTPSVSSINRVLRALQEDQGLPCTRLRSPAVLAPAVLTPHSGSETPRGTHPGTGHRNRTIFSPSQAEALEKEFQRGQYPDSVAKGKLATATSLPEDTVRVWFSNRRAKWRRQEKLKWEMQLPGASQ
# [12] = target: T6, PAX4 (Homo sapiens, UniProt O43316 9-242)
# T6 sequence: T5 sequence with K192R
# [13] = target: ALX3 (Homo sapiens, UniProt O95076 139-225, N203Q)
# [14] = target: T7, PAX4 (Homo sapiens, UniProt O43316 9-242, R200Q)
# T7 sequence: T5 sequence with K192Q
# [15] = target: T8, PAX4 (Homo sapiens, UniProt O43316 9-242, F177V)
# T8 sequence: T5 sequence with F169V, K192R
# [16] = target: ALX3 (Homo sapiens, UniProt O95076 139-225)
# [17] = target: T9, PAX4 (Homo sapiens, UniProt O43316 9-242, F177Y)
# T9 sequence: T5 sequence with F169Y, K192R
# [18] = target: VAX1 (Homo sapiens, UniProt Q5SQQ9 86-172)
# [19] = target: ALX3 (Homo sapiens, UniProt O95076 139-225, L168Q)
# [20] = target: ALX3 (Homo sapiens, UniProt O95076 139-225, L168V)
# [21] = target: VAX1 (Homo sapiens, UniProt Q5SQQ9 86-172, T142I)
# [22] = target: T10, PAX4 (Homo sapiens, UniProt O43316 9-242, R227W)
# T10 sequence: T5 sequence with K192R, R219W
# [23] = target: ALX3 (Homo sapiens, UniProt O95076 139-225, N203S)
# [24] = target: VAX1 (Homo sapiens, UniProt Q5SQQ9 86-172, K157R)
# [25] = target: HOXB6 (Homo sapiens, UniProt P17509 132-218, K202E)
# [26] = target: HOXA2 (Homo sapiens, UniProt O43364 129-215, R185T)
# [27] = target: HOXA2 (Homo sapiens, UniProt O43364 129-215, R185K)
# [28] = target: HOXA2 (Homo sapiens, UniProt O43364 129-215, Y150S)
# [29] = target: HOXA2 (Homo sapiens, UniProt O43364 129-215)
# [30] = target: HOXB6 (Homo sapiens, UniProt P17509 132-218)
# [31] = target: PITX2 (Homo sapiens, UniProt Q99697 72-157)
# [32] = target: HOXC9 (Homo sapiens, UniProt P31274 178-260, K195R)
# [33] = target: HOXC9 (Homo sapiens, UniProt P31274 178-260)
# [34] = target: HOXC9 (Homo sapiens, UniProt P31274 178-260, R193K)
# [35] = target: HOXC9 (Homo sapiens, UniProt P31274 178-260, R222W)
# Chain of HOXC9 (Homo sapiens, UniProt P31274 178-260, R222W) (P31274 178-260 R222W): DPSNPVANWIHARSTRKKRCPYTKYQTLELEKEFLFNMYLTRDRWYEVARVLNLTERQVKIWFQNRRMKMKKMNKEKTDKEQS
# Chain of ALX3 (Homo sapiens, UniProt O95076 139-225) (O95076 139-225): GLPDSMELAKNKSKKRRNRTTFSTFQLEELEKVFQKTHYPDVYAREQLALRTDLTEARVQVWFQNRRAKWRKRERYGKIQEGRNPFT
# Chain of ALX3 (Homo sapiens, UniProt O95076 139-225, N203Q) (O95076 139-225 N203Q): as the sequence (O95076 139-225) above, with N65Q counted along it
# Chain of ALX3 (Homo sapiens, UniProt O95076 139-225, L168V) (O95076 139-225 L168V): as the sequence (O95076 139-225) above, with L30V counted along it
# Chain of PROP1 (Homo sapiens, UniProt O75360 56-141, R99H) (O75360 56-141 R99H): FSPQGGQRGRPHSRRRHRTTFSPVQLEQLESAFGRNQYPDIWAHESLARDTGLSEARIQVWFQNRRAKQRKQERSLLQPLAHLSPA
# Chain of PROP1 (Homo sapiens, UniProt O75360 56-141) (O75360 56-141): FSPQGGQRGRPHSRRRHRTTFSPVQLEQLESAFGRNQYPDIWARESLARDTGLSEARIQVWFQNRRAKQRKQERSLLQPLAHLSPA
# Chain of ALX3 (Homo sapiens, UniProt O95076 139-225, N203S) (O95076 139-225 N203S): as the sequence (O95076 139-225) above, with N65S counted along it
# Chain of PROP1 (Homo sapiens, UniProt O75360 56-141, F88S) (O75360 56-141 F88S): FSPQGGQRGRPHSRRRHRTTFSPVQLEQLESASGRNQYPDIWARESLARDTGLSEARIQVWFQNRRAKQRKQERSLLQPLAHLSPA
# Chain of ALX3 (Homo sapiens, UniProt O95076 139-225, L168Q) (O95076 139-225 L168Q): as the sequence (O95076 139-225) above, with L30Q counted along it
# Chain of HOXC9 (Homo sapiens, UniProt P31274 178-260) (P31274 178-260): as the sequence (P31274 178-260 R222W) above, with W45R counted along it
# Chain of HOXA2 (Homo sapiens, UniProt O43364 129-215, Y150S) (O43364 129-215 Y150S): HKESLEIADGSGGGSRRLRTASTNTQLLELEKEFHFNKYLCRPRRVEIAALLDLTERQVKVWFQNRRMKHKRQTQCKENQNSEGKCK
# Chain of HOXA2 (Homo sapiens, UniProt O43364 129-215, R185K) (O43364 129-215 R185K): as the sequence (O43364 129-215 Y150S) above, with S22Y, R57K counted along it
# Chain of HOXC9 (Homo sapiens, UniProt P31274 178-260, R193K) (P31274 178-260 R193K): as the sequence (P31274 178-260 R222W) above, with R16K, W45R counted along it
# Chain of MSX2 (Homo sapiens, UniProt P35548 130-214, F161Y) (P35548 130-214 F161Y): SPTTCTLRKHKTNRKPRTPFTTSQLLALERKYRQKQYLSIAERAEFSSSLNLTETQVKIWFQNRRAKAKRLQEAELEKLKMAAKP
# Chain of VAX1 (Homo sapiens, UniProt Q5SQQ9 86-172) (Q5SQQ9 86-172): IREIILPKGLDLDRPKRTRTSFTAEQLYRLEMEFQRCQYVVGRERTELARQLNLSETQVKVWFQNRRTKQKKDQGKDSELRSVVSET
# Chain of MSX2 (Homo sapiens, UniProt P35548 130-214, R199I) (P35548 130-214 R199I): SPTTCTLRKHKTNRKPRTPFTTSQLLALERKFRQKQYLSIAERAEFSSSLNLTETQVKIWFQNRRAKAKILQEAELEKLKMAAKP
# Chain of HOXB6 (Homo sapiens, UniProt P17509 132-218, K202E) (P17509 132-218 K202E): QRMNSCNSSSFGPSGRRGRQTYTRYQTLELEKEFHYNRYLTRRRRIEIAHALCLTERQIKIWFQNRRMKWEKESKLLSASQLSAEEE
# Chain of HOXA2 (Homo sapiens, UniProt O43364 129-215) (O43364 129-215): as the sequence (O43364 129-215 Y150S) above, with S22Y counted along it
# Chain of HOXA2 (Homo sapiens, UniProt O43364 129-215, R185T) (O43364 129-215 R185T): as the sequence (O43364 129-215 Y150S) above, with S22Y, R57T counted along it
# Chain of VAX1 (Homo sapiens, UniProt Q5SQQ9 86-172, K157R) (Q5SQQ9 86-172 K157R): as the sequence (Q5SQQ9 86-172) above, with K72R counted along it
# Chain of MSX2 (Homo sapiens, UniProt P35548 130-214) (P35548 130-214): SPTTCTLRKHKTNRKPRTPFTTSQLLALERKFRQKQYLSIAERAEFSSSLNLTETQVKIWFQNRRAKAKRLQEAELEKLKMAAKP
# Chain of HOXB6 (Homo sapiens, UniProt P17509 132-218) (P17509 132-218): as the sequence (P17509 132-218 K202E) above, with E71K counted along it
# Chain of VAX1 (Homo sapiens, UniProt Q5SQQ9 86-172, T142I) (Q5SQQ9 86-172 T142I): as the sequence (Q5SQQ9 86-172) above, with T57I counted along it
# Chain of HOXC9 (Homo sapiens, UniProt P31274 178-260, K195R) (P31274 178-260 K195R): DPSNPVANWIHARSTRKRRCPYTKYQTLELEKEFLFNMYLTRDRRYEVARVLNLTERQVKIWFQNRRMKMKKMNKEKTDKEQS
sequence,measurement,setting,value
GACTGAGC,binding signal,[1],"9.79 upbm affinity estimate (log intensity, higher = more binding, comparable within an allelic series)"
same,binding signal,[2],"9.84 upbm affinity estimate (log intensity, higher = more binding, comparable within an allelic series)"
same,binding signal,[3],"9.65 upbm affinity estimate (log intensity, higher = more binding, comparable within an allelic series)"
same,binding signal,[4],"9.57 upbm affinity estimate (log intensity, higher = more binding, comparable within an allelic series)"
same,binding signal,[5],"9.48 upbm affinity estimate (log intensity, higher = more binding, comparable within an allelic series)"
same,binding signal,[6],"9.92 upbm affinity estimate (log intensity, higher = more binding, comparable within an allelic series)"
same,binding signal,[7],"6.86 upbm affinity estimate (log intensity, higher = more binding, comparable within an allelic series)"
same,binding signal,[8],"6.74 upbm affinity estimate (log intensity, higher = more binding, comparable within an allelic series)"
same,binding signal,[9],"6.66 upbm affinity estimate (log intensity, higher = more binding, comparable within an allelic series)"
same,binding signal,[10],"9.49 upbm affinity estimate (log intensity, higher = more binding, comparable within an allelic series)"
CCCGGCGC,binding signal,[1],"9.45 upbm affinity estimate (log intensity, higher = more binding, comparable within an allelic series)"
same,binding signal,[2],"9.31 upbm affinity estimate (log intensity, higher = more binding, comparable within an allelic series)"
same,binding signal,[11],"9.17 upbm affinity estimate (log intensity, higher = more binding, comparable within an allelic series)"
same,binding signal,[12],"9.1 upbm affinity estimate (log intensity, higher = more binding, comparable within an allelic series)"
same,binding signal,[3],"9.49 upbm affinity estimate (log intensity, higher = more binding, comparable within an allelic series)"
same,binding signal,[13],"7.83 upbm affinity estimate (log intensity, higher = more binding, comparable within an allelic series)"
same,binding signal,[14],"9.2 upbm affinity estimate (log intensity, higher = more binding, comparable within an allelic series)"
same,binding signal,[15],"9.03 upbm affinity estimate (log intensity, higher = more binding, comparable within an allelic series)"
same,binding signal,[16],"7.67 upbm affinity estimate (log intensity, higher = more binding, comparable within an allelic series)"
same,binding signal,[6],"9.55 upbm affinity estimate (log intensity, higher = more binding, comparable within an allelic series)"
same,binding signal,[17],"9.02 upbm affinity estimate (log intensity, higher = more binding, comparable within an allelic series)"
same,binding signal,[18],"7.45 upbm affinity estimate (log intensity, higher = more binding, comparable within an allelic series)"
same,binding signal,[19],"7.69 upbm affinity estimate (log intensity, higher = more binding, comparable within an allelic series)"
same,binding signal,[20],"7.67 upbm affinity estimate (log intensity, higher = more binding, comparable within an allelic series)"
same,binding signal,[21],"7.15 upbm affinity estimate (log intensity, higher = more binding, comparable within an allelic series)"
same,binding signal,[22],"9.13 upbm affinity estimate (log intensity, higher = more binding, comparable within an allelic series)"
same,binding signal,[23],"7.82 upbm affinity estimate (log intensity, higher = more binding, comparable within an allelic series)"
same,binding signal,[24],"7.47 upbm affinity estimate (log intensity, higher = more binding, comparable within an allelic series)"
CCCGGGCC,binding signal,[1],"9.16 upbm affinity estimate (log intensity, higher = more binding, comparable within an allelic series)"
same,binding signal,[2],"8.94 upbm affinity estimate (log intensity, higher = more binding, comparable within an allelic series)"
same,binding signal,[11],"9.02 upbm affinity estimate (log intensity, higher = more binding, comparable within an allelic series)"
same,binding signal,[12],"9.01 upbm affinity estimate (log intensity, higher = more binding, comparable within an allelic series)"
same,binding signal,[3],"9.18 upbm affinity estimate (log intensity, higher = more binding, comparable within an allelic series)"
same,binding signal,[25],"8.77 upbm affinity estimate (log intensity, higher = more binding, comparable within an allelic series)"
same,binding signal,[26],"7.21 upbm affinity estimate (log intensity, higher = more binding, comparable within an allelic series)"
same,binding signal,[13],"7.64 upbm affinity estimate (log intensity, higher = more binding, comparable within an allelic series)"
same,binding signal,[14],"9.07 upbm affinity estimate (log intensity, higher = more binding, comparable within an allelic series)"
same,binding signal,[27],"10.1 upbm affinity estimate (log intensity, higher = more binding, comparable within an allelic series)"
same,binding signal,[15],"8.94 upbm affinity estimate (log intensity, higher = more binding, comparable within an allelic series)"
same,binding signal,[16],"7.66 upbm affinity estimate (log intensity, higher = more binding, comparable within an allelic series)"
same,binding signal,[6],"9.15 upbm affinity estimate (log intensity, higher = more binding, comparable within an allelic series)"
same,binding signal,[17],"8.97 upbm affinity estimate (log intensity, higher = more binding, comparable within an allelic series)"
same,binding signal,[7],"6.58 upbm affinity estimate (log intensity, higher = more binding, comparable within an allelic series)"
same,binding signal,[8],"6.56 upbm affinity estimate (log intensity, higher = more binding, comparable within an allelic series)"
same,binding signal,[19],"7.63 upbm affinity estimate (log intensity, higher = more binding, comparable within an allelic series)"
same,binding signal,[20],"7.64 upbm affinity estimate (log intensity, higher = more binding, comparable within an allelic series)"
same,binding signal,[9],"6.14 upbm affinity estimate (log intensity, higher = more binding, comparable within an allelic series)"
same,binding signal,[22],"9.08 upbm affinity estimate (log intensity, higher = more binding, comparable within an allelic series)"
same,binding signal,[28],"10.2 upbm affinity estimate (log intensity, higher = more binding, comparable within an allelic series)"
same,binding signal,[23],"7.61 upbm affinity estimate (log intensity, higher = more binding, comparable within an allelic series)"
same,binding signal,[29],"7.08 upbm affinity estimate (log intensity, higher = more binding, comparable within an allelic series)"
same,binding signal,[30],"8.77 upbm affinity estimate (log intensity, higher = more binding, comparable within an allelic series)"
TCATCGAA,binding signal,[1],"11.4 upbm affinity estimate (log intensity, higher = more binding, comparable within an allelic series)"
same,binding signal,[2],"11.5 upbm affinity estimate (log intensity, higher = more binding, comparable within an allelic series)"
same,binding signal,[3],"11.2 upbm affinity estimate (log intensity, higher = more binding, comparable within an allelic series)"
same,binding signal,[6],"11.5 upbm affinity estimate (log intensity, higher = more binding, comparable within an allelic series)"
GGTCCTCA,binding signal,[1],"11.5 upbm affinity estimate (log intensity, higher = more binding, comparable within an allelic series)"
same,binding signal,[2],"11.9 upbm affinity estimate (log intensity, higher = more binding, comparable within an allelic series)"
same,binding signal,[3],"11.5 upbm affinity estimate (log intensity, higher = more binding, comparable within an allelic series)"
AGCGGCCA,binding signal,[1],"9.69 upbm affinity estimate (log intensity, higher = more binding, comparable within an allelic series)"
same,binding signal,[2],"9.47 upbm affinity estimate (log intensity, higher = more binding, comparable within an allelic series)"
same,binding signal,[3],"9.64 upbm affinity estimate (log intensity, higher = more binding, comparable within an allelic series)"
same,binding signal,[31],"8.04 upbm affinity estimate (log intensity, higher = more binding, comparable within an allelic series)"
same,binding signal,[6],"9.57 upbm affinity estimate (log intensity, higher = more binding, comparable within an allelic series)"
CGCGCCCG,binding signal,[1],"9.29 upbm affinity estimate (log intensity, higher = more binding, comparable within an allelic series)"
same,binding signal,[32],"9.51 upbm affinity estimate (log intensity, higher = more binding, comparable within an allelic series)"
same,binding signal,[2],"9.29 upbm affinity estimate (log intensity, higher = more binding, comparable within an allelic series)"
same,binding signal,[3],"9.39 upbm affinity estimate (log intensity, higher = more binding, comparable within an allelic series)"
same,binding signal,[33],"9.64 upbm affinity estimate (log intensity, higher = more binding, comparable within an allelic series)"
same,binding signal,[31],"7.51 upbm affinity estimate (log intensity, higher = more binding, comparable within an allelic series)"
same,binding signal,[34],"9.54 upbm affinity estimate (log intensity, higher = more binding, comparable within an allelic series)"
same,binding signal,[6],"9.3 upbm affinity estimate (log intensity, higher = more binding, comparable within an allelic series)"
same,binding signal,[35],"9.66 upbm affinity estimate (log intensity, higher = more binding, comparable within an allelic series)"
